Screens from PubChem.
In the library only some 6.9% were active in any assay of this set; here they are far more common.
KB-V1 cytotox: qHTS assay for MDR1-selective chemotherapeutics: Primary screen using the drug-selected MDR subline cells KB-V1. KB-V1 MDR cells viability, CellTiter-Glo, 72 h. Potency, µM (titrated, usually from 46.1 µM), actives largely listed as cytotoxic. 3.4% of 400,000 active; further: nearly all actives have a fitted effect of over 60% in size
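KB-V1 cells (P-gp-expressing MDR subline of KB-3-1) in phenol-red-free DMEM with 10% FBS were exposed to library compounds over a concentration series for 72 h at 37 degrees C. Viability read by CellTiter-Glo luminescence; concentration-effect curves fitted after normalization.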
ASM inhibitor: Inhibitors of Secretory Acid Sphingomyelinase (S-ASM): qHTS | Potency, µM (series often up to 57.5 µM), hits mostly inhibitors | Sphingomyelin phosphodiesterase (Homo sapiens), P17405 | AID 504937, 2011 | placental ASM, HMU-PC fluorogenic substrate, 60 min | 0.006% of 340,000 active
Target sequence (P17405 47-631 limits assumed): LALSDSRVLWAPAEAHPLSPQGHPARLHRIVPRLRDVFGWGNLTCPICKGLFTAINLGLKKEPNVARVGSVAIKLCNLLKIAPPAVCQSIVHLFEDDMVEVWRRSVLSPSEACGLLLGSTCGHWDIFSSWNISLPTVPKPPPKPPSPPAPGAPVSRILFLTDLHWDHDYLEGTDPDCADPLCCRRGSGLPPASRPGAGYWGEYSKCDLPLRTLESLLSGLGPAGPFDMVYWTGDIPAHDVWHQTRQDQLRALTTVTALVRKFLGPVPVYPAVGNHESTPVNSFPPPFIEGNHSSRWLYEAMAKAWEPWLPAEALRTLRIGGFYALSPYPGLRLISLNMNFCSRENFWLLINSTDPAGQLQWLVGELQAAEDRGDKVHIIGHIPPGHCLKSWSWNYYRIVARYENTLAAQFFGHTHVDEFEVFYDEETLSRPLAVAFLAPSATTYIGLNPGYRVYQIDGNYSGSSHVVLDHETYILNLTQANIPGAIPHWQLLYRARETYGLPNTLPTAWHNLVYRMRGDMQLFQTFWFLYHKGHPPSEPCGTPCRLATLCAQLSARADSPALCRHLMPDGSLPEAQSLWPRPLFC
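HMU-PC0 cleavage (9 uM final) by human placental ASM, 60 min at 37 °C following 10 min compound exposure at RT; stopped at pH 10, fluorescence Ex 386/Em 447 nm.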
MCF10A rereplic: A quantitative high throughput screen for small molecules that induce DNA re-replication in MCF 10a normal breast cells | 2.9% of 350,000 active | AID 624296, 2012 | Potency, µM (highest dose often 46.1 µM), most hits filed as activators | MCF 10A DNA re-replication, Hoechst nuclear intensity, 48 h; further: nearly all actives have a fitted effect of over 50% in size
Giardia killer: Small Molecules that selectively kill Giardia lamblia: qHTS | Giardia lamblia trophozoite viability | activity change, % at 7.66 µM, hits read low | 0.15% of 340,000 active; in the data active means activity change below about -80%; inconclusive means between about -30% and that limit;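 further: parasites exposed to compound for two days anaerobically before the ATP read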
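Trophozoite viability was measured as ATP-dependent luminescence, read 15-30 min after reagent addition. Before that, parasites at 100 cells/well were exposed to compounds for 48 h, anaerobically, at 37 deg C.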
KB-3-1 tox: qHTS assay for MDR1-selective chemotherapeutics: Primary screen using the parental adenocarcinoma cell KB-3-1; KB-3-1 viability, CellTiter-Glo ATP luminescence, 72 h; Potency, µM (doses to about 46.1 µM), hits mostly cytotoxic; 1.4% of 400,000 active; AID 1347075, 2019; further: nearly all actives have a fitted effect of over 60% in size
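Cytotoxicity in the drug-sensitive parental line KB-3-1 was scored as loss of CellTiter-Glo luminescence following 72 h incubation with compound. Values come from curve fitting of normalized concentration-response data.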
SW480 rereplic: A quantitative high throughput screen for small molecules that induce DNA re-replication in SW480 colon adenocarcinoma cells | Potency, µM (doses to about 46.1 µM), actives largely listed as activators | SW480 DNA re-replication, Hoechst DNA content imaging, 48 h | 1.8% of 340,000 active; further: nearly all actives have a fitted effect of over 55% in size
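250 cells/well; 23 nL cpd via pin tool; 48 hr, 37 C, 5% CO2; Hoechst 40 min; imager read of total nuclear intensity, ex 405/em 500-530 nm.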
Of the large screens only hits and unclear results are named; the others gave an inactive call. Unless noted, the call rests on the fitted dose curve; in most records, active means well fitted curve in the direction sought with a large enough effect; inconclusive means small, poorly fitted or top-dose-only effect, or another doubt; inactive means no such curve, though single readings can be large; an effect the other way counts as inactive or inconclusive.

CCn1c(=O)cc(OCC(=O)N2CCN(c3ccccc3OC)CC2)c2ccccc21	KB-3-1 tox inconclusive (no result: ASM inhibitor, MCF10A rereplic, Giardia killer, SW480 rereplic)
CCOC(=O)c1ccc(NC(=O)CCCc2nc(-c3cc(OC)c(OC)c(OC)c3)no2)cc1	none (no result: ASM inhibitor, MCF10A rereplic, Giardia killer, SW480 rereplic)
O=C(C[n+]1cc(-c2ccc(F)cc2)n2c1CCC2)Nc1nc(-c2ccc(F)cc2)cs1	MCF10A rereplic inconclusive, KB-3-1 tox inconclusive
COc1cc(NC(=O)c2cc(-c3cccc(O)c3)on2)cc(OC)c1OC	KB-3-1 tox 12µM
C/C(CC(=O)Nc1ccc(C)c(Cl)c1)=N\NC(=O)Cc1ccccc1	KB-V1 cytotox inconclusive
Cc1c(Cl)cccc1NC(=O)CCn1cnnn1	none (no result: ASM inhibitor, MCF10A rereplic, Giardia killer, SW480 rereplic)
O=C(COC(=O)CSc1ccc(F)cc1)NNC(=O)c1ccc([N+](=O)[O-])cc1	none
CCc1ccccc1NC(=O)CN(C)C(=O)CSc1nn(-c2ccccc2)c(=S)s1	SW480 rereplic inconclusive
O=[N+]([O-])c1ccccc1/C=N/N1CCN(c2ccccn2)CC1	KB-V1 cytotox 15µM
CCCc1cc(=O)[nH]c(SCC(=O)Nc2sc(C(N)=O)c(C)c2C(=O)OCCOC)n1	KB-V1 cytotox inconclusive, KB-3-1 tox 8.2µM
O=C(O)COc1ccc(/C=C/c2nc3ccc([N+](=O)[O-])cc3s2)cc1	MCF10A rereplic 12µM, Giardia killer inconclusive
O=C(NCCCn1ccnc1)c1cn(-c2ccccc2)nc1-c1ccccc1	none
COC(=O)c1ccc(NC(=O)c2ccc(CN3CCOCC3)cc2)cc1	KB-V1 cytotox 2.59µM, MCF10A rereplic inconclusive
N#C/C(=C\Nc1ccc2c(c1)OCCO2)c1nc2ccccc2[nH]1	KB-V1 cytotox 15µM, MCF10A rereplic inconclusive, KB-3-1 tox inconclusive, SW480 rereplic inconclusive
COc1cc(N(C)C)ccc1/C=C/c1ccnc2ccccc12	KB-V1 cytotox inconclusive (no result: ASM inhibitor, MCF10A rereplic, Giardia killer, SW480 rereplic)
CC(C)(C)c1ccc(N2C(=O)CSC2c2cccnc2)cc1 (configuration not stated)	MCF10A rereplic 2.3µM
CCCCNc1c(-c2ccc(-c3ccc(C(C)=O)cc3)c(OC)c2)nc2cnccn12	MCF10A rereplic 21µM, SW480 rereplic 23µM
COc1cc(C(=O)N2CCCN(c3nc4cc(C)ccc4cc3C#N)CC2)cc(OC)c1OC	KB-V1 cytotox 18µM, MCF10A rereplic inconclusive
O=C(N/N=C/c1ccc(N2CCOCC2)o1)c1cccc(C(F)(F)F)c1	MCF10A rereplic 21µM, SW480 rereplic inconclusive
Cc1ccc(-c2nc3cc(NS(=O)(=O)c4ccc(C)cc4)ccc3o2)cc1	MCF10A rereplic inconclusive, SW480 rereplic inconclusive
O=C(NCc1cccc(F)c1)c1cccc2c1C(=O)c1ccc(N3CCC(Cc4ccccc4)CC3)cc1S2(=O)=O	MCF10A rereplic 11.6µM
COc1ccc(-c2csc(N(CCCN(C)C)C(=O)c3cccs3)n2)cc1	KB-V1 cytotox 7.3µM
O=[N+]([O-])c1ccc(C(c2sc3nc(-c4ccco4)nn3c2O)N2CCN(Cc3ccccc3)CC2)cc1 (configuration not stated)	none (no result: ASM inhibitor, MCF10A rereplic, Giardia killer, SW480 rereplic)
NC(=S)NCc1cccnc1	none
Cc1ccc(C(=O)N(CC(=O)NC2CCCC2)c2ccccc2C)s1	none
CC(=O)C1=C(C)NC(SCC(=O)Nc2nc3ccccc3s2)=C(C#N)C1c1ccc(Cl)cc1 (configuration not stated)	KB-V1 cytotox inconclusive, KB-3-1 tox inconclusive, SW480 rereplic 16µM
O=c1oc2ccccc2cc1-c1csc(NN=C2CCCCC2)n1	none
Cc1ccc(N/C(N)=N/c2nc3c(c(=O)[nH]2)CCCC3)c(C)c1	none
COc1cc(NC(=O)COCc2cc(-c3ccc4c(c3)OCO4)on2)c(OC)cc1Cl	none (no result: ASM inhibitor, MCF10A rereplic, Giardia killer, SW480 rereplic)
Cc1ncc(CO)c(/C=N/NC(=S)Nc2ccc(C(C)C)cc2)c1O	KB-3-1 tox inconclusive, SW480 rereplic 2.91µM
O=c1[nH]ncc(NCCc2ccccc2)c1Cl	KB-V1 cytotox 8.2µM, KB-3-1 tox inconclusive
O=C(NCC1CCCO1)c1ccccc1NS(=O)(=O)c1cc([N+](=O)[O-])ccc1Cl (configuration not stated)	KB-V1 cytotox 16.4µM, KB-3-1 tox inconclusive
Cc1ccccc1CCNC(=O)c1ccc2c(c1)c(C)c(C)n2Cc1ccccc1	none (no result: ASM inhibitor, MCF10A rereplic, Giardia killer, SW480 rereplic)
COc1cc2c(cc1OC)C(COc1ccc3c(C)cc(=O)oc3c1)N(C(=O)c1cccc(OC)c1OC)CC2 (configuration not stated)	none (no result: ASM inhibitor, MCF10A rereplic, Giardia killer, SW480 rereplic)
O=C1CC(c2nnc(Cc3ccccc3Cl)o2)CN1c1ccccc1 (configuration not stated)	none (no result: ASM inhibitor, MCF10A rereplic, Giardia killer, SW480 rereplic)
CCCCn1c(=O)[nH]c(=O)c2c1nc(-c1ccc(-c3ccc(F)cc3)o1)n2C	MCF10A rereplic 10µM, SW480 rereplic inconclusive
Cc1cc(-c2nc3ccccc3s2)ccc1N	KB-V1 cytotox 18µM, MCF10A rereplic 21µM, KB-3-1 tox inconclusive, SW480 rereplic inconclusive
CCOC(=O)Cc1csc(NC(=O)c2cc(C)c(C)s2)n1	KB-V1 cytotox 18µM, KB-3-1 tox inconclusive
Cc1ccc(S(=O)(=O)CCC(=O)Nc2cc(C)on2)cc1	none (no result: ASM inhibitor, MCF10A rereplic, Giardia killer, SW480 rereplic)
Oc1ccccc1-c1nc2c3ccccc3c3ccccc3c2[nH]1	MCF10A rereplic 18.4µM, SW480 rereplic inconclusive
CCc1ccc(NC2=CC(=O)C(=O)c3ccccc32)cc1	KB-V1 cytotox 16.4µM, MCF10A rereplic 9.2µM, KB-3-1 tox 18.4µM, SW480 rereplic 7.31µM
COc1ccc(-c2cc(C(=O)Nc3c(C)nn(Cc4ccccc4Cl)c3C)no2)cc1	MCF10A rereplic 10.3µM
CCOC(=O)c1sc(NC(=O)CSc2nnc(C)s2)c(C(=O)OCC)c1C	KB-V1 cytotox 1.64µM
c1ccc(-c2c3ccccc3nc3[nH]c4ccccc4c23)cc1	MCF10A rereplic inconclusive, SW480 rereplic 12µM
COc1ccc(CCNC(=O)c2cc(C)oc2C)cc1	none
CCOc1ccccc1N(C(=O)c1snc(C(N)=O)c1N)C(C(=O)NC1CCCC1)c1ccco1 (configuration not stated)	KB-V1 cytotox 10µM
CN1/C(=C\C=C(/C#N)C(=O)Nc2ccccc2F)C(C)(C)c2ccccc21	MCF10A rereplic inconclusive
